The test system of experiment [1] is XIP peptide (Xip251-270) binding. The experiment can be described thus: XIP fragment 251-270 binding compounds – biochemical, small-molecule microarray, fluorescence 635/667 nm, 0.1 µg/mL protein, primary screen (AID 1182). Particulars: fluorescent protein binding, 635 nm, higher = more signal, called active from +8 up or from −8 down.
The next experiment deals with XIP peptide (Xip251-270). The experiment can be described thus: compounds binding XIP fragment 251-270 – biochemical, small-molecule microarray, fluorescence 635/667 nm, 0.5 µg/mL protein, primary screen (AID 1183). The settings on record: fluorescence 635 nm, higher = more signal.
A short description of experiment [2]: blood-stage malaria parasite viability loss – strain 3D7, DAPI fluorescence, 100 nL, primary screen (AID 1184).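 Note: parasites grown inside human red blood cells in medium with human serum.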 The settings on record: P. falciparum 3D7 growth, 3 d, higher = more signal.
Experiment [3] has as its target Homeobox protein Hox-A13 (Mus musculus) (UniProt Q62424). The experiment can be described thus: disruptors of Hoxa13 oligonucleotide interaction – biochemical, fluorescence polarization, labeled oligonucleotide, primary screen (AID 1185). The settings on record: Hoxa13:DNA binding, 15 min, higher = more signal, called active from +8 up or from −8 down. A general note: In fluorescence polarisation assays a small probe gives low polarisation when free and higher when bound to something large.

Experiment [4] can be described thus: blockers of DNA damage checkpoint Chk1 activation – imaging, HeLa, hydroxyurea, phospho-Chk1 antibody, percent positive cells, primary screen (AID 1186). Particulars: hydroxyurea-induced phospho-Chk1 immunofluorescence imaging, higher = more signal.
Experiment [5] in a line: blockers of DNA damage checkpoint Chk1 activation – imaging, HeLa, hydroxyurea, phospho-Chk1 nuclear intensity, primary screen (AID 1187). Particulars: hydroxyurea-induced phospho-Chk1 immunofluorescence imaging, higher = more signal.

These results are taken from PubChem BioAssay.

The source made the active and inactive calls. Unless noted, the rule behind the calls is not given here.

Sequence of Homeobox protein Hox-A13 (Mus musculus) (Q62424 whole entry, looked up): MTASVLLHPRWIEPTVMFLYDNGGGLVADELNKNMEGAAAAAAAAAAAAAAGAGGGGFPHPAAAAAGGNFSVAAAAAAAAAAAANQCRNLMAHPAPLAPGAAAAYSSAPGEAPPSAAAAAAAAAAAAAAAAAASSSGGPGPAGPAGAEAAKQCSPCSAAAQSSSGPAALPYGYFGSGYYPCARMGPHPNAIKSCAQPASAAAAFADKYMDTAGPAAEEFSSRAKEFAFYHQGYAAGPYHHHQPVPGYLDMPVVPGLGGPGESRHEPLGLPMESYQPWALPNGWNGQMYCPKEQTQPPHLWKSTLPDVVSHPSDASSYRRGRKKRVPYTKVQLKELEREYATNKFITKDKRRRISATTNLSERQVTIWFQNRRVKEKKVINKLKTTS

With `CO[C@H]1O[C@H](CO)[C@@H](OC(=O)Nc2ccccc2)[C@@H]2OC(=O)[C@H](Cc3ccccc3)C/C=C/C[C@@H](Cc3ccccc3)C(=O)O[C@@H]12`, the composite z-score in experiment [1] is 1.5 (inactive); in the experiment on XIP peptide (Xip251-270), 0.539. The z-score in experiment [2] was -1.42; in experiment [3] it was -2.64 (inactive); in experiment [4] it was -0.62 (inactive); in experiment [5] it was -0.628 (inactive).
`C=CCC(OC(C)=O)[C@@H]1[C@@H](N(Cc2cccc3ccccc23)C(=O)c2ccc(C)cc2)c2cc(OCCCO)ccc2N1C(=O)c1ccc2ccccc2n1` (some centres not stated): the composite z-score was 0.655 (inactive) in experiment [1] and -0.165 in the experiment on XIP peptide (Xip251-270). Besides, the z-score in experiment [2] was -0.344; in experiment [3], -0.702 (inactive); in experiment [4], -0.39 (inactive); in experiment [5], -0.404 (inactive).
As for `CCC[C@@H]1C=C(C(=O)OCC)[C@H](c2ccccc2)N1S(=O)(=O)c1ccc(C)cc1`, the composite z-score in experiment [1] was 0.406 (inactive); in the experiment on XIP peptide (Xip251-270), 0.681. In addition, the z-score in experiment [2] is -2.11; in experiment [3], -0.624 (inactive); in experiment [4], 0.144 (inactive); in experiment [5], 0.0243 (inactive).
In the case of `COC(=O)c1c(CC[C@@H](CO)NC(=O)N[C@@H](Cc2ccccc2)Cn2cc(-c3cncn3C)nn2)oc(C(C)=O)c1C(=O)OC`, the composite z-score in experiment [1] was 0.606 (inactive); in the experiment with XIP peptide (Xip251-270) it was 0.851. Further, the z-score was -2.06 in experiment [2], -4.35 (inactive) in experiment [3], -0.331 (inactive) in experiment [4] and -0.0353 (inactive) in experiment [5].
With `CCCC[C@@H](O)C1=C(COC)Cn2c(=O)n(-c3ccccc3)c(=O)n2[C@H]1CO`, the composite z-score in experiment [1] was -0.698 (inactive); in the experiment on XIP peptide (Xip251-270), -0.0217. For the same molecule, the z-score was 0.519 in experiment [2], -0.879 (inactive) in experiment [3], -0.464 (inactive) in experiment [4] and 0.126 (inactive) in experiment [5].
With `COc1ccc([Si](C)(C)[C@H]2[C@H](CCO)O[C@@]3(C(=O)N(Cc4ccccc4)c4ccc(N(C=O)c5ccccc5)cc43)[C@@H]2C)cc1`, the composite z-score in experiment [1] was 0.572 (inactive); with XIP peptide (Xip251-270), 0.571. In addition, the z-score was -2.74 in experiment [2], -0.799 (inactive) in experiment [3], 1.75 (inactive) in experiment [4] and 1.49 (inactive) in experiment [5].
With `CN(C)CCCNC(=O)[C@@]1(Cc2ccccc2I)c2ccccc2C(=O)N(Cc2ccccc2)[C@H]1c1ccc(CO)cc1`, the composite z-score in experiment [1] was 0.869 (inactive); with XIP peptide (Xip251-270), 0.828. In addition, the z-score is -2.21 in experiment [2], -0.783 (inactive) in experiment [3], 0.22 (inactive) in experiment [4] and 0.276 (inactive) in experiment [5].
Take `COc1cc2c(cc1O)C(C1CC1)N(Cc1ccc([N+](=O)[O-])o1)CC2` (configuration not stated): the composite z-score in experiment [1] was 0.402 (inactive); in the experiment on XIP peptide (Xip251-270) it was 0.315. Also, the z-score was -0.993 in experiment [2], -6.04 (inactive) in experiment [3], -0.0479 (inactive) in experiment [4] and 0.125 (inactive) in experiment [5].
Regarding `COc1ccc([Si](C)(C)[C@H]2[C@H](CCn3cc([C@H](O)c4ccccc4)nn3)O[C@@]3(C(=O)N(c4ccccc4)c4ccccc43)[C@@H]2C)cc1`, the composite z-score in experiment [1] is -0.292 (inactive); in the experiment on XIP peptide (Xip251-270) it was 0.505. The z-score in experiment [2] is -1.18; in experiment [3], -3.4 (inactive); in experiment [4] it was -0.282 (inactive); in experiment [5], -0.513 (inactive).
For the molecule `O=C1C2C=CC(C(O)C(c3ccccc3)c3ccccc3)N(Nc3ccccc3)C2C(=O)N1c1ccccc1` (configuration not stated), the composite z-score was 2.35 (inactive) in experiment [1] and 0.722 with XIP peptide (Xip251-270). The z-score was -0.28 in experiment [2], -1.33 (inactive) in experiment [3], -0.571 (inactive) in experiment [4] and -0.706 (inactive) in experiment [5].
Turning to `COC(=O)[C@@]1(CCC(=O)OC(C)(C)C)N=C(c2ccc(OCCCO)cc2)O[C@H]1c1ccccc1CN=[N+]=[N-]`, the values for the composite z-score (in experiment [1]; in the experiment on XIP peptide (Xip251-270)) were 1.63 (inactive) and 0.512, respectively. Further, the z-score in experiment [2] was -2.27; in experiment [3], -1.11 (inactive); in experiment [4], -0.25 (inactive); in experiment [5], 0.0025 (inactive).
Turning to `O=C1O[C@@H](c2ccccc2)[C@@H](c2ccccc2)N2[C@@H](c3ccc(OCCO)cc3)[C@]3(C(=O)Nc4ccc(C#CCCO)cc43)[C@@H](C(=O)Nc3nc4ccccc4s3)[C@H]12`, the composite z-score is 0.469 (inactive) in experiment [1] and 0.487 in the experiment with XIP peptide (Xip251-270). In addition, the z-score is -1.86 in experiment [2], 1.8 (inactive) in experiment [3], -0.234 (inactive) in experiment [4] and -0.41 (inactive) in experiment [5].
With `C=C(COC)/C(=C/C[C@H](OC(=O)c1ccncc1)c1cccc(OCCO)c1)c1cnc2ccccc2c1`, the composite z-score in experiment [1] is 4.42 (inactive); with XIP peptide (Xip251-270), 0.823. Moreover, the z-score was -2.72 in experiment [2], -4.94 (inactive) in experiment [3], 0.321 (inactive) in experiment [4] and 0.275 (inactive) in experiment [5].
As for `COCCOC(=O)N1C(=O)[C@@]2(c3cc(C#CCCO)ccc31)[C@H](c1ccccc1OCCO)N1[C@H](c3ccccc3)[C@H](c3ccccc3)OC(=O)[C@H]1[C@@H]2C(=O)N1CCc2cc(OC)c(OC)cc2C1`, the values for the composite z-score (in experiment [1]; with XIP peptide (Xip251-270)) were 0.291 (inactive) and 0.816, respectively. Moreover, the z-score in experiment [2] was -1.75; in experiment [3], 0.0237 (inactive); in experiment [4], -0.156 (inactive); in experiment [5] it was 0.0652 (inactive).
In the case of `CN(C)CCCCNC(=O)[C@H]1C[C@H]2C(=O)NCC(=O)N2[C@H]1c1cccc(OCCO)c1`, the composite z-score in experiment [1] is 0.329 (inactive); in the experiment on XIP peptide (Xip251-270), 0.129. The z-score was 0.256 in experiment [2], -1.62 (inactive) in experiment [3], -0.46 (inactive) in experiment [4] and -0.538 (inactive) in experiment [5].
For the molecule `C=C(CCCC)/C(=C/C[C@H](OC(C)=O)c1cccc(OCCO)c1)c1cc(C(=O)OC)ccc1OC`, the results for the composite z-score (in experiment [1]; in the experiment with XIP peptide (Xip251-270)) were 0.0894 (inactive) and -0.185, respectively. Moreover, the z-score in experiment [2] was -2.35; in experiment [3] it was -4.24 (inactive); in experiment [4] it was 0.0786 (inactive); in experiment [5], 0.307 (inactive).
On to `O=C1OCCC/C=C\[C@H]2OC34C=CCN(Cc5ccccc5)C(=O)[C@H]3N(CCCCCO)C(=O)[C@@H]4C12` (some centres not stated), for which the composite z-score in experiment [1] was 0.105 (inactive); in the experiment on XIP peptide (Xip251-270), -0.6. The z-score in experiment [2] was 0.259; in experiment [3], -5.04 (inactive); in experiment [4], -0.312 (inactive); in experiment [5], 0.249 (inactive).
